ChEMBL document CHEMBL3988442, “University of Dundee, Small-Polar-MMV Screening Library” (2021)

These molecules were tested against AMP-activated protein kinase, AMPK (Homo sapiens) (UniProt P54646+O43741+P54619+Q9UGJ0+Q9Y478+Q13131+Q9UGI9) (assay: AMP-dependent Kinase enzyme assay. An in vitro enzyme assay that detects ADP turnover that is directly proportional to AMPK activity. This uses naive AMPK that is activated during the assay with MK-8722). Settings: 30 µM.
Assay type: functional
Set-up: scale not given: direction of the effect not stated beside the values
Work on `COc1cc(NCCCSc2nnc(C)s2)ncn1` yielded a Percent Effect of 13.7%. With `Cc1ncsc1C(=O)OCCN1CCCCCC1=O` the Percent Effect was 5.73%. For `CC(C)Cc1noc(CC2CCS(=O)(=O)C2)n1` (stereo not given), the Percent Effect was -13.3%. `CN(C)C(=O)N1CCN(c2cc(N3CCCC3CO)ncn2)CC1` (stereo not given) was tested, and the Percent Effect was -3.16%. `CN(Cc1ccc(OCC(=O)N2CCOCC2)cc1)S(C)(=O)=O` gave a Percent Effect of -30.8%. `Cc1nc(CNCc2ccc(OC34CCCN(CC3)C4)cc2)n[nH]1` (stereo not given) was tested, and the Percent Effect was -5.44%. Work on `CCc1ccc(CCC(=O)N2CCC(=O)Nc3cccnc32)cc1` yielded a Percent Effect of 0.539%. With `COc1cc(CCC(=O)N2CCC(c3cc4ncc(C)nc4[nH]3)C2)on1` (stereo not given) the Percent Effect was -0.349%. `Cc1nccn1[C@@H]1CC[C@@H](N(C)S(=O)(=O)c2ccccc2F)[C@H]1O` was tested, and the Percent Effect was 5.86%. For `N#Cc1ccc(NCc2cccnc2N2CCC(C(N)=O)CC2)cn1`, the Percent Effect was 2.13%. In the case of `O=C(NCCS(=O)(=O)N1CCN(c2ncccn2)CC1)C1CC1`, the Percent Effect is reported as 1.52%. In the case of `CCCN(CCC)C(=O)c1cnn(C)c1C`, the Percent Effect is reported as 3.84%. For `Cc1ccc(-c2ccccc2CC2CNCCNC2=O)c(C)c1` (stereo not given), the Percent Effect was 2.34%. For `Cc1noc(C(C)N2CCN(Cc3noc(C4CC4)n3)CC2)n1` (stereo not given), the Percent Effect was 3.22%. For `O=C(CN1CC(c2nc(-c3ccco3)no2)C1)NCc1ccc(F)cc1`, the Percent Effect was 1.74%. With `COc1ccc(-c2cccc3c2OC(CN)C3)cc1F` (stereo not given) the Percent Effect was 0.444%. With `COc1ccc(CN(C)C(=O)CN2CC(n3cccn3)C2)cc1F` the Percent Effect was -4.28%. `CN(CCc1cccs1)CCc1nccs1` showed a Percent Effect of -4.34%. With `CC(=O)c1cnc(NCCN2CCCC(c3ccccc3)C2)nc1C` (stereo not given) the Percent Effect was -7.52%. Work on `Cn1ccnc1-c1cn(CCCc2nnc(N)s2)nn1` yielded a Percent Effect of -15.1%. `Nc1nc2c(c(NCc3nccs3)n1)CCN(CC1CCCC1)CC2` was tested, and the Percent Effect was 1.23%. `CSCCC(NC(=O)C1CC1)C(=O)N(C)Cc1ccsc1` (stereo not given) was tested, and the Percent Effect was -0.745%. Molecule `Cc1nc(O)cc(C2(C)CCCNC2)n1` (stereo not given) has a Percent Effect of 19.4%. `CC(C)c1noc(CN2CCN(C(=O)OC(C)(C)C)C(C)C2)n1` (stereo not given) was tested, and the Percent Effect was -3.51%. `COCCN1CCC(NC(=O)C/C=C/c2ccc(C(C)C)cc2)CC1` was tested, and the Percent Effect was -8.07%. `CC(c1ncc(-c2ccccc2)o1)N1CCN(C(=O)N(C)C)CC1` (stereo not given) was tested, and the Percent Effect was -7.85%. In the case of `CCNC(=O)[C@@H]1C[C@H](N)CN1c1cc(C(F)(F)F)nc(N2CCCC2)n1`, the Percent Effect is reported as 2.77%. For `COCCn1ccnc1C1CCN(C(=O)CSc2nnc(C)s2)CC1`, the Percent Effect was 7.22%. Work on `CN1C[C@@H]2CC[C@H](CC1=O)N2C(=O)c1cc2ccccc2[nH]c1=O` yielded a Percent Effect of 5.77%. Work on `Cc1nsc(C(=O)NCCc2ccc(Cl)cc2)n1` yielded a Percent Effect of -0.0138%. For `CCN(C)Cc1cccc(CNC(=O)CSCc2ccccn2)c1`, the Percent Effect was 4.61%. With `Cc1cccc(S(=O)(=O)NC2CCN(CC(F)(F)F)C2)c1` (stereo not given) the Percent Effect was -6.29%. For `Cc1cc(CN(CC(N)=O)CC(C)C)no1`, the Percent Effect was -8.69%. `CSCC(C)(O)CNS(=O)(=O)c1cccc(Cl)c1` (stereo not given) showed a Percent Effect of -5.75%. `Cc1cnc(C(NC(=O)NCc2nc(C3CC3)no2)C2CC2)s1` (stereo not given) showed a Percent Effect of 0.145%. `COc1cccc(C(C(=O)O)N2CCSCC2)c1F` (stereo not given) was tested, and the Percent Effect was -1.18%. `Cc1cc(C)n(C2CN(c3nc(-c4ccncc4)nc4c3CCC4)C2)n1` gave a Percent Effect of 2.99%. `O=C(c1coc(COc2ccccc2F)n1)N1CCCO1` showed a Percent Effect of 6.72%. `CCCOc1cc(CNC(=O)Nc2cccc(C(C)=O)c2)ccn1` was tested, and the Percent Effect was -3.21%. Molecule `Cn1cc(-c2cc(C(=O)N3CCOCC3)c3ccc(F)cc3n2)cn1` has a Percent Effect of 18.9%.
